This is an account of results in PubChem BioAssay (EPA / NIEHS).

Inconclusive results are not listed. Calls of active or inactive are those of the source. The calls were made as follows, unless noted: active = hit-call score of the fitted dose curve at least 0.9, where 1 is the maximum; inactive = score below 0.9.

Assay [1] in a line: CCTE_Mundy_HCI_Cortical_Synap_Neur_Matur_NeuriteLength: CCTE's Synaptogenesis and Neurite Maturation Assay in rat cortical cells for Neurite Length, Mundy Lab (AID 2284214). The essentials: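 Rat primary cortical cultures, AraC added DIV 5, dosed DIV 7 through DIV 12 […]. Fixed, MAP2/synaptophysin immunostained with Hoechst; neurite length by high-content imaging, fitted in positive direction versus DMSO.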

Assay [2] can be described thus: CCTE_Mundy_HCI_Cortical_Synap_Neur_Matur_NeuriteSpotCountPerNeuron: CCTE's Synaptogenesis and Neurite Maturation Assay in rat cortical cells for Neurite Spot Count per Neuron Count, Mundy Lab (AID 2284215). A digest of the protocol:
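Synapse density is scored as synaptophysin spots along neurites per neuron in fixed rat cortical neurons, measured at DIV 12 after chemical dosing at DIV 7. DMSO is the negative control and activity baseline.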

Assay [3] in a line: CCTE_Mundy_HCI_Cortical_Synap_Neur_Matur_SynapseCount: CCTE's Synaptogenesis and Neurite Maturation Assay in rat cortical cells for Synapse Count, Mundy Lab (AID 2284218). The essentials: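 Rat primary cortical cultures, AraC at DIV 5, chemical dosing DIV 7 to DIV 12 (288.33 h). Fixed cells stained for MAP2, synaptophysin and Hoechst; synapses per neuron counted by high-content imaging, loss of signal versus DMSO.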

Assay [4] is described as follows: CCTE_Mundy_HCI_hN2_NOG_NeuriteCount: CCTE's Neurite Outgrowth Assay in human hN2 cells for Neurite Count, Mundy Lab (AID 2284219; active = hit-call score of the fitted dose curve at least 0.9, where 1 is the maximum). The essentials:
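In this morphology assay, hNP1-derived neurons received test chemical 2 h post-plating and were fixed two days later in warm paraformaldehyde/sucrose containing Hoechst 33342. Neurites, labelled by rabbit anti-βIII-tubulin (1:800) and Alexa Fluor-488 (1:500), were counted automatically.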

A short description of assay [5]: CCTE_Mundy_HCI_hN2_NOG_NeuriteLength: CCTE's Neurite Outgrowth Assay in human hN2 cells for Neurite Length, Mundy Lab (AID 2284220; active = hit-call score of the fitted dose curve at least 0.9, where 1 is the maximum). The essentials:
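Using βIII-tubulin immunofluorescence and Hoechst nuclear counterstain, this component quantifies neurite length in hNP1-derived neurons.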

Assay [6] is described as follows: CCTE_Mundy_HCI_hN2_NOG_NeuronCount: CCTE's Neurite Outgrowth Assay in human hN2 cells for Neuron Count, Mundy Lab (AID 2284221; active = hit-call score of the fitted dose curve at least 0.9, where 1 is the maximum). The essentials: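 Read-out is the number of betaIII-tubulin-positive neurons imaged by automated high-content analysis, with DMSO as negative control.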
The nature of assay [7]: CCTE_Mundy_HCI_Cortical_Synap_Neur_Matur_NeuriteCount: CCTE's Synaptogenesis and Neurite Maturation Assay in rat cortical cells for Neurite Count, Mundy Lab (AID 2284222). The essentials: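 Rat primary cortical cells; AraC added at DIV 5, chemicals dosed with media change at DIV 7 through DIV 12. MAP2/synaptophysin/Hoechst immunostaining, high-content imaging of neurite number; fitted relative to DMSO.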

A short description of assay [8]: CCTE_Mundy_HCI_Cortical_Synap_Neur_Matur_CellBodySpotCount: CCTE's Synaptogenesis and Neurite Maturation Assay in rat cortical cells for Cell Body Spot Count, Mundy Lab (AID 2284223). A digest of the protocol:
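Synapse number at neuronal cell bodies was quantified as synaptophysin puncta per neuron in rat cortical cultures exposed from DIV 7 to DIV 12. Values were normalised to DMSO.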

The nature of assay [9]: CCTE_Mundy_HCI_hNP1_Pro_ResponderAvgInten: CCTE's Proliferation Assay in human neuroprogenitor cells, Mundy Lab (AID 2284224; active = hit-call score of the fitted dose curve at least 0.9, where 1 is the maximum;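 also: human neural progenitor cells hNP1 derived from WA09 embryonic stem cells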). The essentials:
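Human neuroprogenitors (hNP1, WA09 lineage) receive test chemical after 40 to 44 hours of attachment. A four-hour BrdU pulse begins twenty hours later, followed by fixation and high content imaging; signal is referenced to DMSO controls.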

Assay [10] in a line: CCTE_Mundy_HCI_Cortical_NOG_NeuronCount: CCTE's Neurite Outgrowth Assay in rat cortical cells for Neuron Count, Mundy Lab (AID 2284236; active = hit-call score of the fitted dose curve at least 0.9, where 1 is the maximum;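 also: neurons counted by imaging betaIII-tubulin and Hoechst stained cortical cells; cells exposed to compound for about 48 hours before fixation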). The essentials: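 Read-out: neuron number by high-content imaging of betaIII-tubulin (Alexa Fluor-488) and Hoechst-labelled rat primary cortical cells.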
The nature of assay [11]: CCTE_Mundy_HCI_Cortical_NOG_BPCount: CCTE's Neurite Outgrowth Assay in rat cortical cells for Branch Point Count, Mundy Lab (AID 2284237).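 Also: branch points counted about two days after chemical exposure.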 The essentials: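 Measured 50.33 h after dosing, this morphology endpoint uses rat primary cortical cultures labelled for betaIII-tubulin. Branch points are quantified by high-content imaging, with DMSO as negative control and baseline.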

Assay [12] can be described thus: CCTE_Mundy_HCI_hNP1_Casp3_7: CCTE's Caspase-Glo 3/7 Assay in human neuroprogenitor cells for Apoptosis, Mundy Lab (AID 2284240). A digest of the protocol: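 Neuroepithelial-lineage stem cells from WA09 embryonic cells were treated with chemicals after 40–44 h of culture. Twenty-four hours later, caspase-3/7 activation was detected luminescently after a 30 min room-temperature reagent step, with DMSO as baseline.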

The nature of assay [13]: CCTE_Mundy_HCI_hNP1_CellTiter: CCTE's Cell Titer-Glo 2 Assay in human neuroprogenitor cells for Viability, Mundy Lab (AID 2284241; active = hit-call score of the fitted dose curve at least 0.9, where 1 is the maximum;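 also: a hit is a drop in ATP luminescence versus DMSO meaning reduced viability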). A digest of the protocol:
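Measures ATP content in human neural progenitors derived from WA09 embryonic cells. Read-out at 26.5 hours after dosing, with DMSO serving as the negative control and baseline.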
For orientation: In ATP-based viability assays light output follows the ATP content of the culture.

The nature of assay [14]: CCTE_Mundy_HCI_Cortical_Synap_Neur_Matur_NeuronCount: CCTE's Synaptogenesis and Neurite Maturation Assay in rat cortical cells for Neuron Count, Mundy Lab (AID 2284242; active = hit-call score of the fitted dose curve at least 0.9, where 1 is the maximum;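 also: hits reduce neuron count versus DMSO baseline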). The essentials:
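Rat primary cortical cells, AraC added at DIV 5, dosed with media change from DIV 7 to DIV 12. Fixed, Hoechst-stained and immunolabelled for MAP2 and synaptophysin; neuron number counted by high-content imaging, loss fitted versus DMSO.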

In the case of `CNCCC(Oc1ccc(C(F)(F)F)cc1)c1ccccc1` (centres undefined), the AC50 (usually the midpoint of the concentration-response curve, whichever way the signal moves) is 6.03 µM (active) in assay [1]; 8.96 µM (active) in [2]; 9.16 µM (active) in assay [3]; 12.3 µM (active) in assay [4]; 12.9 µM (active) in assay [5]; 11 µM (active) in [6]. In addition, the AC50 was 11.6 µM (active) in assay [7]; 16 µM (active) in assay [10]; 10.9 µM (active) in assay [11]; 12.7 µM (active) in [12]; 20.7 µM (active) in assay [13]; 5.97 µM (active) in assay [14]. Besides, the compound was called inactive in assay [8] and in [9].
